From PubChem BioAssay AID485317 (Broad Institute, 2010)
Out of some 290,000 compounds screened, about 11,000 (3.8%) were called active. The sample holds actives, similar compounds and a random draw of the others, so the mix is not that of the screen. Values without a mark were called inactive.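 Rule for the calls: active = mean replicate inhibition above about 79%, with every replicate also reaching it (limit read from the data); inconclusive = only one of the two criteria met; inactive = mean below limit and not every replicate reaching it.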

These compounds were tested against FAD-linked sulfhydryl oxidase ALR (Homo sapiens) (UniProt P55789) (assay: ALR-catalysed DTT oxidation blockers – biochemical, H2O2 detection, HRP-luminol luminescence, single point, primary screen (AID 485317)). Conditions: purified ALR, hits give high values, concentration not given here.
Sequence of FAD-linked sulfhydryl oxidase ALR (Homo sapiens) (P55789 whole entry, looked up): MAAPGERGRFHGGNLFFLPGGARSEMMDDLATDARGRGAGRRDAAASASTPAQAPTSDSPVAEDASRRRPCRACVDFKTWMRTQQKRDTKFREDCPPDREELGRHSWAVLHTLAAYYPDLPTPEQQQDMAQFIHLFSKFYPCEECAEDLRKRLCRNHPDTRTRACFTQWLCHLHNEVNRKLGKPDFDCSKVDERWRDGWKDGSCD

| SMILES | inhibition |
| --- | --- |
| O=C(CC(n1cncn1)C(Cl)(Cl)Cl)c1ccc([N+](=O)[O-])cc1 (configuration not stated) | 9.46% |
| CN(C(=O)CSc1nnc(-c2ccc3c(c2)OCO3)o1)C1CCS(=O)(=O)C1 (configuration not stated) | -1.02% |
| Cc1ccc(NC(=O)C2CC2)cc1S(=O)(=O)N1CCOCC1 | -0.606% |
| COc1ccc(N2CCN(C(=O)CNC(=O)c3ccc(C(C)(C)C)cc3)CC2)cc1 | -2.48% |
| COc1ccccc1OCCNC(=O)C(CCSC)NC(=O)COc1ccccc1 (configuration not stated) | 0.393% |
| COc1cccc2c(N/N=C/c3ccco3)cc(C)nc12 | 91.2% (active) |
| COC(=O)[C@]1(CC(C)C)N[C@H](c2ccc(SC3CCCCC3)cc2)[C@@H]2C(=O)N(C)C(=O)[C@@H]21 | -4.22% |
| O=C(O)c1ccccc1C(=O)Nc1nc(-c2ccccc2)cs1 | -5.73% |
| COc1cc(OC)cc(-c2nc3nc(C)c(CCC(=O)NCc4ccco4)c(C)n3n2)c1 | 0.656% |
| CCCCCC(=O)N1CCN(S(=O)(=O)c2ccc3c(c2)OCCCO3)CC1 | 1.7% |
| CCN(CC(=O)Nc1ccccc1OC)C(=O)CC1CC2CCC1C2 (configuration not stated) | 1.64% |
| O=C(Nc1ccc(N2CCCCC2)cc1)c1cc(S(=O)(=O)N2CCOCC2)ccc1F | 40.2% |
| CC(OC(=O)/C=C/c1ccccc1)C(=O)Nc1ccc(C(N)=O)cc1 (configuration not stated) | -4.35% |
| Cc1noc(NS(=O)(=O)c2ccc(N/C=C/C(=O)c3ccccc3)cc2)c1C | 85.4% (active) |
| COc1ccccc1-c1sc2ccccc2c1C#CC1(O)CCCCC1 | -3.52% |
| Oc1ccc(N=Cc2c(O)ccc3ccccc23)cc1 | 99.5% (active) |
| CS(=O)(=O)Nc1ccccc1C(=O)OCC(=O)NC1CC1 | -5.36% |
| CC1=NN(C(=O)c2ccccc2Br)C(O)(c2cccnc2)C1 (configuration not stated) | -2.8% |
| CCN(CC)CCCNC(=O)c1ccc2c(=O)n(Cc3ccc4c(c3)OCO4)c(=S)[nH]c2c1 | 95% (active) |
| CC1CCN(C(=O)CCNC(=O)c2ccccc2)CC1 | 0.139% |
| O=C(Nc1ccc(F)cc1)N1CCCC(c2nc3c(nnn3Cc3ccccc3Cl)c(=O)[nH]2)C1 (configuration not stated) | -24.5% |
| O=C(COc1ccc2c3c(c(=O)oc2c1)CCCC3)NCC(O)c1ccccc1 (configuration not stated) | -0.0443% |
| CCOc1ccc(C(=O)Nc2cc(Cl)ccc2-n2cncn2)cc1OC | -4.75% |
| COCCN(C(=O)COC(=O)Cc1cccc(OC)c1)c1c(N)n(Cc2ccccc2)c(=O)[nH]c1=O | 3.3% |

| SMILES | inhibition |
| --- | --- |
| CCCn1c(C)cc(-c2csc(NC(=O)CCc3nc4ccccc4c(=O)[nH]3)n2)c1C | -8.89% |
| O=C(COC(=O)c1ccc2ncsc2c1)Nc1ccc(Cl)cc1 | 16% |
| COc1ccc(/C=C/C(=O)c2ccc(OC)cc2O)cc1 | -17.6% |
| COc1cc2ccccc2cc1C(=O)Nc1ccc(N2CCOCC2)cc1 | -0.59% |
| O=C(CCCCCNC(=O)c1ccccc1)N/N=C/c1ccccc1 | 35.5% |
| CC(=O)Nc1ccc(NC(=O)CCN2C(=O)C3CC=CCC3C2=O)cc1 (configuration not stated) | -1.74% |
| COc1cccc2sc(Nc3nc(C)c(C(C)=O)s3)nc12 | 32.7% |
| O=c1cnnc(Nc2ccccc2)[nH]1 | 1.2% |
| Cc1ccsc1-c1nc(CSCC(=O)NCCN2CCCC2)c(C)o1 | 97.8% (active) |
| CC1Cc2ccccc2N1S(=O)(=O)c1cccc(C(=O)OCC(=O)N2CCOCC2)c1 (configuration not stated) | 2.06% |
| Clc1ccc2nc(CSc3ccccc3)cn2c1 | 98.9% (active) |
| COc1cccc(OC)c1C(=O)Nc1sc2c(c1C(N)=O)CCCC2 | -6.93% |
| O=S(=O)(c1ccc(Cl)cc1)c1nc(-c2ccco2)oc1N1CCCCC1 | 5.77% |
| CSc1nc(C)cc(SC(C(C)=O)C(=O)Nc2ccccc2)n1 (configuration not stated) | 92.7% (active) |
| CCOC(=O)c1c(-c2cccc(N)c2)cn2ccccc12 | 99% (active) |
| COc1ccc(NCc2nnc(SCc3ccccc3)n2-c2ccc(OC)cc2)cc1 | 91.9% (active) |
| CCOC(=O)N1CCN(C(=O)c2cc3c(-c4ccc(Cl)cc4)nn(C)c3s2)CC1 | 72.2% |
| CCOc1ccccc1Nc1nnc(SCC(=O)NCC2CCCO2)s1 (configuration not stated) | 1.03% |
| O=c1[nH]c(SCc2cccc(F)c2)nc2ccccc12 | -17.9% |
| Cc1cc(-c2n[nH]c(=S)n2/N=C/c2ccco2)n[nH]1 | -0.903% |
| CC(C)(C)c1ccc(OC2=CS(=O)(=O)c3ccccc32)cc1 | 4.58% |
| Fc1cccc(Cl)c1CSc1ccc(-c2ccco2)nn1 | 98.3% (active) |
| CCOc1cc(/C=C/C(=O)OCC(=O)NCCN2C(=O)CSC2=O)ccc1OCC(C)C | 2.31% |
